About 83,000 compounds went through this panel and 20% of them were active in at least one assay; those are over-represented in the sample as a whole.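 Single-concentration screen, 48 h exposure, 96-well plates. Endpoint: percent growth. Below 10 = active.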 A number with no mark means an inactive call. The source made the active and inactive calls.

The test system of this experiment is HL-60(TB) leukemia. In words: NCI-60 one-dose screen, 48 h (100 = growth as untreated, 0 = no growth, -100 = all killed). As to conditions: 10 µM unless noted.
On to `CCN(CC)CCSc1ncnc2c1cnn2-c1ccc(S(N)(=O)=O)cc1`, for which the growth is 72.4%. As for `CC1(O)CCCCC1O` (configuration not stated), the growth was 107%. Consider `COc1ccc(/C=C2\Oc3cc(C)c(Cl)cc3C2=O)cc1OC`, for which the growth was 100%. As for `CCCCCCCCc1ccc(OCCOCC[N+](C)(C)CC)cc1` (tested in a mixture with another compound), the figure is 2.54% (active); as for `COc1cc(OC)cc(C2CC(=O)Nc3c2c(C)nn3-c2nc3ccccc3[nH]2)c1` (configuration not stated), 9.31% (active). For `Cc1ccccc1NC(=O)Cc1csc2[n+]1C(=O)/C(=C/c1ccc([N+](=O)[O-])cc1)S2` the value was 103%; for `O=C(CCCn1c(=O)c2sc3ccccc3c2n2nnc(-c3ccccc3)c12)NCCc1cnc[nH]1`, 82.9%; for `C#CCNC(=O)c1cccc2c1cc(C)n2-c1nc2c(c(NCc3ccccc3)n1)CCCC2`, 0.47% (active). Regarding `CCOC(=O)CNC(=O)C1(NC(=O)CNC(=O)OCc2ccccc2)CCCC1`, the growth was 87.5%. Regarding `C=CCN1C(=O)c2ccccc2C1=O`, the growth is 101%. For the compound `CCOC(=O)CCN(c1c(Cl)ssc1=O)C(C)C`, the growth was 101%. Turning to `O=C(Cc1nc2cc(Cl)c(Cl)cc2nc1CC(=O)c1ccccc1)c1ccccc1`, the growth is 29.7%.

For `COC(=O)[C@]12CC[C@@H](C)[C@H](C)[C@@H]1C1=CC[C@@H]3[C@@]4(C)C[C@@H](OC(C)=O)[C@H](O)[C@@](C)(CO)[C@@H]4[C@H](O)C[C@@]3(C)[C@]1(C)CC2`, the growth is -56.6% (active). On to `CCCCCCCCCCC(CN(CC)CC)C(O)c1ccccc1` (configuration not stated), for which the growth is 44.7%.

In the case of `Cc1ccc(NC(=O)c2[nH]c(SCCN(C)C)nc2-c2ccc(F)cc2)cc1Nc1ccc2ncn(C)c(=O)c2c1`, the growth was 19.3%. As to `Cc1ccc(Cn2c(-c3cccs3)nc3ccccc32)cc1`, the growth is 122%. With `O=C1C=CC(O)=CC1=P(c1ccccc1)(c1ccccc1)c1ccccc1`, the growth was 97.8%. As for `CCCc1cc(=O)oc2c(C(=O)CC(C)C)c(O)c(CC=C(C)C)c(O)c12`, the growth was 2.72% (active). In the case of `Cc1c2cnccc2c(C)c2c1c1cc(C#N)ccc1n2C`, the growth was -48.8% (active).

In the case of `O=C(CCl)N1c2ccccc2Sc2ccc3ccccc3c21`, the growth is -44.1% (active). Take `N#Cc1cnc2cc(OC[C@@H](O)CO)c(NC(=O)C3CCCC3)cc2c1Nc1ccc(OCc2cccc(F)c2)c(Cl)c1`: the growth was -28.8% (active). Regarding `COc1ccc(C2=NN(C(C)=O)C(c3cn(Cc4ccc(Cl)cc4)c4ccccc34)C2)cc1` (configuration not stated), the growth was 79.5%. For the compound `Nc1ccc(C(=O)Nc2cccc(C(=O)Nc3ccc4c(O)c(N=Nc5ccc(N=Nc6ccc(S(=O)(=O)O)cc6)cc5)c(S(=O)(=O)O)cc4c3)c2)cc1`, the growth was 89.1%. Consider `O=C(Nc1ncc(Cc2cccc(C(F)(F)F)c2)s1)c1ccc(-n2cnnn2)cc1`, for which the growth was 70.8%.

With `CCCn1c(N)c(C(N)=O)sc1=S`, the growth is 94.9%. `CC(C)(C)c1cc(Cl)c(O)c(CNCCO)c1`: the growth was 117%.

As to `CN1C(=O)N(C)C2(c3ccccc3)n3c(s/c(=C\c4ccccc4)c3=O)=NNC12c1ccccc1` (configuration not stated), the growth was 90.1%. `N#CSCC1CC(O)(c2ccccc2)C(c2ccccc2)C(c2ccc(Cl)cc2)O1` (configuration not stated): the growth was -1.83% (active). For the compound `Fc1ccc(Cc2ccc(F)cc2)cc1`, the growth is 103%. For `O=C(NCCOCCOCCNc1cccc2c1C(=O)N(C1CCCNC1=O)C2=O)c1cc2c(o1)C(=O)c1ccccc1C2=O` (configuration not stated) the value was -1.81% (active).

As for `O=C(C[C@@H](C(=O)NCc1cccc(C(F)(F)F)c1)N1C(=O)[C@@H](N2C(=O)OC[C@@H]2c2ccccc2)[C@H]1/C=C/c1ccccc1)NC1CCN(Cc2ccccc2)CC1`, the growth was 55.3%.

Turning to `O=C(c1ccccc1)C(Br)C(Br)c1cccc([N+](=O)[O-])c1` (configuration not stated), the growth is -2.38% (active).

On to `c1cc[n+](Cc2c3ccccc3cc3c2ccc2ccccc23)cc1`, for which the growth is 36%. Turning to `CCN1C(=S)N(CC)C2C1NC(=S)N2/N=C/C=C/c1ccccc1` (configuration not stated), the growth is -22.2% (active).

`Cc1cnc(C(=O)Nc2nc3ccc(S(=O)(=O)Nc4ccc(C5(C(F)(F)F)CC5)cc4)cc3[nH]2)cn1`: the growth was -25.1% (active). In the case of `COc1cc(OC)c2sc(-c3ccc(-n4cncc4-c4ccc(N)cc4)cc3)nc2c1`, the growth is 52.6%. For the compound `COc1ccc(-c2nc(N/N=C/c3cccc(O)c3)nc(N3CCOCC3)c2C#N)cc1`, the growth was 49.2%.

For the origin of these results see PubChem BioAssay (NCI).
